{
  "source": "paper PMC5540273",
  "about": "(PLoS ONE, 2017);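 note: KINOMEscan kinase panel screen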",
  "data": [
    {"system": "T1, YANK3", "T1 construct": "gene STK32C", "settings": "concentration: 1 μM, replicates: in singlicate; n = 1", "units": {"%Inh": "%"}, "values": [
      {"smiles": "Cc1ccc(S(=O)(=O)Nc2ccc(Nc3nccc(Nc4cccc5[nH]ncc45)n3)cc2)cc1", "note": "[GSK581271]", "%Inh": 3},
      {"smiles": "CC(=O)Nc1nc2cnc(Nc3cc(NC(=O)c4cccc(C5(C#N)CC5)c4Cl)ccc3C)nc2s1", "%Inh": 25},
      {"smiles": "CNC(=O)c1ccccc1Nc1nc(Nc2ccc(N3CCOCC3)cc2)ncc1Cl.Cl", "note": "[GSK1576028]", "%Inh": 24},
      {"smiles": "Cc1ccc(C(=O)N2CC[C@@H](O)C2)cc1-n1c(C)cc(OCc2ccc(F)cc2F)c(Br)c1=O", "%Inh": 0},
      {"smiles": "COc1ccc(Nc2nccc(N3CCC(NC(=O)Nc4cccc(OC)c4)C3)n2)cc1", "note": "(stereo not drawn) [GSK1379742]", "%Inh": 0},
      {"smiles": "Cl.Cl.NCC(C(=O)Nc1cc(Br)c(-c2ccnc3[nH]ccc23)s1)c1ccccc1", "note": "(stereo not drawn) [GSK1269851]", "%Inh": 0},
      {"smiles": "Oc1cc(Nc2ccnc3cc(I)ccc23)ccc1F", "note": "[GW552771]", "%Inh": 31},
      {"smiles": "COc1ccc(Nc2nccc(NCCNC(=O)c3cc4ccccc4s3)n2)cc1", "note": "[GSK1379896]", "%Inh": 0},
      {"smiles": "CCS(=O)(=O)c1ccc(OC)c(Nc2nccc(-c3c(-c4cccc(NC(=O)c5c(F)cccc5F)c4)nn4ncccc34)n2)c1", "note": "[GSK326180]", "%Inh": 24},
      {"smiles": "COc1cccc(C(=O)Nc2cccc(Oc3ccc4nc(NC(=O)C5CC5)cn4n3)c2)c1", "%Inh": 0},
      {"smiles": "CN(C)Cc1ccc(-c2ccc3c(Nc4ccc(Oc5ccccn5)cc4)ccnc3c2)o1", "note": "[GW567148]", "%Inh": 20},
      {"smiles": "Clc1ccc(-c2nn3ncccc3c2-c2ccnc(Nc3ccc4c(c3)OCCO4)n2)cc1", "note": "[GW829116]", "%Inh": 0}
    ]}
  ]
}
